Results from ChEMBL document CHEMBL3988442, “University of Dundee, Small-Polar-MMV Screening Library” (2021).

Key:
[1] = target: T1, Aspartate--tRNA(Asp/Asn) ligase (Mycobacterium tuberculosis (strain ATCC 25618 / H37Rv)) (UniProt P9WFW3); experiment: Assay for Asp RNA synthetase-1 from Mycobacterium tuberculosis; type: functional; set-up: scale not given: direction of the effect not stated beside the values; settings: 30 µM; note: in the data most compounds retested in dose-response had high values
T1 sequence (whole entry): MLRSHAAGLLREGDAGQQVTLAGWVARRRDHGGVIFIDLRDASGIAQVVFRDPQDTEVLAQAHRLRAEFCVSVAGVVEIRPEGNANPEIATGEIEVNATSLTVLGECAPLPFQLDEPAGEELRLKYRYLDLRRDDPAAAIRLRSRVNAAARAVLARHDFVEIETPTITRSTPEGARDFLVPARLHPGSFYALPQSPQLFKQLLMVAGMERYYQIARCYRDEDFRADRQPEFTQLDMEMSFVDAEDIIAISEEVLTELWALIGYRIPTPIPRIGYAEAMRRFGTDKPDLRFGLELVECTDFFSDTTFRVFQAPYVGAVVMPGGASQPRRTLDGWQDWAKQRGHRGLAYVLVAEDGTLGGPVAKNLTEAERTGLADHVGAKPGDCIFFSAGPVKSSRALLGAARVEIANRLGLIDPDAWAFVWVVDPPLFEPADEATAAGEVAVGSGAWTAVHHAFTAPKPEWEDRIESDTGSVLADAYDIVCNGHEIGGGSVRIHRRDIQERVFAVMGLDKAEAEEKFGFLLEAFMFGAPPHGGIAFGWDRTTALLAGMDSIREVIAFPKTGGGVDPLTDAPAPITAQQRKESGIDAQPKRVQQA

[2] = target: Shiga toxin 2 (Escherichia coli O157:H7) (UniProt P09385+P09386); experiment: E. coli 0.157:H7 Shiga Toxin SOP - stx2 screening assay; type: functional; set-up: scale not given: direction of the effect not stated beside the values; settings: 30 µM

COCCN1C[C@@H](C)[C@@]2(COCCN(C(=O)c3cnc(C)cn3)C2)C1
Percent Effect [1]: -1.78%
Percent Effect [2]: -19.1%

CCN(CC)C(=O)c1nnn(Cc2ccccc2)c1OC
Percent Effect [1]: 0.348%
Percent Effect [2]: 3.85%

CCn1cc(CN(C)S(=O)(=O)c2cnn(CC)c2C)c(C)n1
Percent Effect [1]: -3.81%
Percent Effect [2]: 3.32%

COc1ccc(CNC(=O)C2(C#N)CCCC2)cc1
Percent Effect [1]: 2.12%
Percent Effect [2]: 8.48%

O=C(CCN1CCCC1=O)NCc1cccnc1Oc1ccccc1
Percent Effect [1]: -8.91%
Percent Effect [2]: 8.3%

N#Cc1ccc(C(=O)N2CCn3c(Cn4cccn4)cnc3C2)cc1
Percent Effect [1]: 1.54%
Percent Effect [2]: 0.128%

CCOCC(O)CN1CCN(C(=O)C2CC2)CC1 (centres undefined)
Percent Effect [1]: 1.82%
Percent Effect [2]: 21.4%

O=C(NCCn1ccnc1)c1ccn(-c2cccc(F)c2)n1
Percent Effect [1]: 5.59%
Percent Effect [2]: 0.0864%

CCS(=O)(=O)N1CCO[C@H]2[C@H](OCCCn3cccn3)CC[C@@H]21
Percent Effect [1]: 0.786%
Percent Effect [2]: -17.2%

CCOc1ccccc1-c1noc(CN(C)Cc2cnn(C)c2)n1
Percent Effect [1]: 2.13%
Percent Effect [2]: -14%

CC(=O)N1CCCC1C(=O)NCCOc1cc(C)cc(C)c1 (centres undefined)
Percent Effect [1]: -2.19%
Percent Effect [2]: 9.04%

Cn1ccnc1CN1CCCC1c1noc(C2CC2)n1 (centres undefined)
Percent Effect [1]: -0.426%
Percent Effect [2]: -7.56%

Cc1nn2c(N3CCC(O)CC3)cc(-c3ccccc3)nc2c1C
Percent Effect [1]: 1.19%
Percent Effect [2]: 7.56%

CCn1cc(CN2CCCN(C(=O)c3sccc3C#N)CC2)cn1
Percent Effect [1]: 0.257%
Percent Effect [2]: -4.04%

O=C1OCCN1CCOc1nc(-c2ccccc2Cl)no1
Percent Effect [1]: -7.33%
Percent Effect [2]: -14.8%

CC(C)CCN1CCC2(CC1)CN(C(=O)c1cnccn1)CCO2
Percent Effect [1]: -0.349%
Percent Effect [2]: -0.912%

Cn1cc(C(=O)N2CCC(Cc3nccs3)CC2)cn1
Percent Effect [1]: 2.4%
Percent Effect [2]: 59.9%
